Residue numbers refer to the chain shown, from its start. The full ranking holds about 16,000 sequences; the median of “ka relative to ugcaugu” is about 0.096, and the highest 2% start at about 0.35. The sample as a whole holds a higher share of the highest values than the screen did.

Drawing on article PMC9911399, “Two distinct binding modes provide the RNA-binding protein RbFox with extraordinary sequence specificity”, this text covers binding signal for 21 molecules.

The chains are these.
T1: RBFOX1 RRM RbFoxmut (Fox-RRM*) (Homo sapiens, UniProt Q9NWB1 109-208, R118D;E147R;N151S;E152T)
T1 sequence: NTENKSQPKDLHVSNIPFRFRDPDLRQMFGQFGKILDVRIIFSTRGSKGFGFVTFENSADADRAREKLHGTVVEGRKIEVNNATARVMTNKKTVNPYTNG

B1: AGGAUGG (DNA:RNA)
RNA: GGGAGACCGGAAUUCAGAUUGUCCAGGAUGGUUAAAUCCCGUCGUAGCCACCA
DNA 1: CAATCTGAATTCCGGTCTCCC
DNA 2: TGGTGGCTACGACGGGATT
B2: UCGUACU (DNA:RNA)
RNA: B1 RNA with A25U, G26C, A28U, U29A, G30C, G31U
DNA 1: CAATCTGAATTCCGGTCTCCC
DNA 2: TGGTGGCTACGACGGGATT
B3: GGAUGUU (DNA:RNA)
RNA: B1 RNA with A25G, G27A, A28U, U29G, G30U, G31U
DNA 1: CAATCTGAATTCCGGTCTCCC
DNA 2: TGGTGGCTACGACGGGATT
B4: GGGGAUG (DNA:RNA)
RNA: B1 RNA with A25G, A28G, U29A, G30U
DNA 1: CAATCTGAATTCCGGTCTCCC
DNA 2: TGGTGGCTACGACGGGATT
B5: GAGAUGU (DNA:RNA)
RNA: B1 RNA with A25G, G26A, G31U
DNA 1: CAATCTGAATTCCGGTCTCCC
DNA 2: TGGTGGCTACGACGGGATT
B6: GGGGGGA (DNA:RNA)
RNA: B1 RNA with A25G, A28G, U29G, G31A
DNA 1: CAATCTGAATTCCGGTCTCCC
DNA 2: TGGTGGCTACGACGGGATT
B7: GGGAUGU (DNA:RNA)
RNA: B1 RNA with A25G, G31U
DNA 1: CAATCTGAATTCCGGTCTCCC
DNA 2: TGGTGGCTACGACGGGATT
B8: CGGGAUG (DNA:RNA)
RNA: B1 RNA with A25C, A28G, U29A, G30U
DNA 1: CAATCTGAATTCCGGTCTCCC
DNA 2: TGGTGGCTACGACGGGATT
B9: CACAAUA (DNA:RNA)
RNA: B1 RNA with A25C, G26A, G27C, U29A, G30U, G31A
DNA 1: CAATCTGAATTCCGGTCTCCC
DNA 2: TGGTGGCTACGACGGGATT
B10: CGUCAUC (DNA:RNA)
RNA: B1 RNA with A25C, G27U, A28C, U29A, G30U, G31C
DNA 1: CAATCTGAATTCCGGTCTCCC
DNA 2: TGGTGGCTACGACGGGATT
B11: CGGUAUC (DNA:RNA)
RNA: B1 RNA with A25C, A28U, U29A, G30U, G31C
DNA 1: CAATCTGAATTCCGGTCTCCC
DNA 2: TGGTGGCTACGACGGGATT
B12: CGGAAUC (DNA:RNA)
RNA: B1 RNA with A25C, U29A, G30U, G31C
DNA 1: CAATCTGAATTCCGGTCTCCC
DNA 2: TGGTGGCTACGACGGGATT
B13: GUUAAUC (DNA:RNA)
RNA: B1 RNA with A25G, G26U, G27U, U29A, G30U, G31C
DNA 1: CAATCTGAATTCCGGTCTCCC
DNA 2: TGGTGGCTACGACGGGATT
B14: GGGUAUC (DNA:RNA)
RNA: B1 RNA with A25G, A28U, U29A, G30U, G31C
DNA 1: CAATCTGAATTCCGGTCTCCC
DNA 2: TGGTGGCTACGACGGGATT
B15: CGUAAUC (DNA:RNA)
RNA: B1 RNA with A25C, G27U, U29A, G30U, G31C
DNA 1: CAATCTGAATTCCGGTCTCCC
DNA 2: TGGTGGCTACGACGGGATT
B16: GGGCAUC (DNA:RNA)
RNA: B1 RNA with A25G, A28C, U29A, G30U, G31C
DNA 1: CAATCTGAATTCCGGTCTCCC
DNA 2: TGGTGGCTACGACGGGATT
B17: CGGCAUC (DNA:RNA)
RNA: B1 RNA with A25C, A28C, U29A, G30U, G31C
DNA 1: CAATCTGAATTCCGGTCTCCC
DNA 2: TGGTGGCTACGACGGGATT
B18: GGCAUCU (DNA:RNA)
RNA: B1 RNA with A25G, G27C, G30C, G31U
DNA 1: CAATCTGAATTCCGGTCTCCC
DNA 2: TGGTGGCTACGACGGGATT
B19: GGGAAUC (DNA:RNA)
RNA: B1 RNA with A25G, U29A, G30U, G31C
DNA 1: CAATCTGAATTCCGGTCTCCC
DNA 2: TGGTGGCTACGACGGGATT
B20: GGUAUCU (DNA:RNA)
RNA: B1 RNA with A25G, G27U, G30C, G31U
DNA 1: CAATCTGAATTCCGGTCTCCC
DNA 2: TGGTGGCTACGACGGGATT
B21: GGAGAUC (DNA:RNA)
RNA: B1 RNA with A25G, G27A, A28G, U29A, G30U, G31C
DNA 1: CAATCTGAATTCCGGTCTCCC
DNA 2: TGGTGGCTACGACGGGATT

For the assay, the target named is T1, RBFOX1 RRM RbFoxmut (Fox-RRM*). Briefly: EMSA; HiTS-Eq, 1 nM pool, 10 min; buffer printed only for the single-RNA assays: 10 mM Tris pH 7.5, 150 mM NaCl, 3.4 mM EDTA, 0.001% NP-40, 30 C. To be noted: tags: His6 N-terminal (pET28a); label: 5' 32P. The method, boiled down:
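These values rest on relative association constants, computed from read-count changes of each RNA species versus the control reaction and normalised to the cognate motif. Reads came from free RNA recovered by 8% native PAGE after purified RbFox RRM (wild type or mutant) at increasing concentrations was equilibrated for 10 min in 50 µL with 1 nM of a 5′-radiolabelled pool with 7 randomized nucleotides and DNA-annealed flanks.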
(In general: Mobility shift assays separate free from complexed probe on a gel.)
For B1, the binding signal was 0.177 KA relative to UGCAUGU.

Turning to B2, the binding signal was 0.0912 KA relative to UGCAUGU. For B3 the value was 0.213 KA relative to UGCAUGU. For B4 the value was 0.612 KA relative to UGCAUGU; for B5, 0.15 KA relative to UGCAUGU; for B6, 0.082 KA relative to UGCAUGU. Consider B7, for which the binding signal is 0.373 KA relative to UGCAUGU.

As to B8, the binding signal was 0.296 KA relative to UGCAUGU. Consider B9, for which the binding signal was 0.084 KA relative to UGCAUGU. B10: the binding signal was 0.0997 KA relative to UGCAUGU.

For B11, the binding signal was 0.245 KA relative to UGCAUGU. For B12 the value was 0.436 KA relative to UGCAUGU. To B13 belongs 0.0571 KA relative to UGCAUGU. As for B14, the binding signal is 0.409 KA relative to UGCAUGU. Take B15: the binding signal is 0.0673 KA relative to UGCAUGU. To B16 belongs 0.396 KA relative to UGCAUGU; to B17, 0.261 KA relative to UGCAUGU. To B18 belongs 0.27 KA relative to UGCAUGU. To B19 belongs 0.494 KA relative to UGCAUGU.

In the case of B20, the binding signal was 0.206 KA relative to UGCAUGU. For B21 the value was 0.155 KA relative to UGCAUGU.
